An excerpt weighted towards active compounds, which were near 3% of everything screened.
Tau fibril FP = blocks human tau fibril formation measured by polarization. P10636. K18 P301L tau heparin fibrillization, Alexa594 FP, 6 h. Potency, µM (highest dose often 57.7 µM), without a hit: at the highest dose activity, negative = inhibition, most hits filed as inhibitors. 0.39% of 280,000 active; note: potency is the fitted concentration of half-maximal effect; nearly all actives have a fitted effect of over 55% in size
Target sequence (P10636 561-689 P618L limits assumed): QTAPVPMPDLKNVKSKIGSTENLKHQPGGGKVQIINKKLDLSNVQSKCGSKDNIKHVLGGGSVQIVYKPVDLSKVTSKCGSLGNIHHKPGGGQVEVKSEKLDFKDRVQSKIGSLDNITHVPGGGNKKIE
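Human tau K18 […] P301L fragment, 15 uM unlabeled plus 0.24 uM Alexa 594-labeled tau (final), with compound and 20 uM heparin in 100 mM sodium acetate pH 7; 6 hr at 37 C, then Alexa 594 FP read.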
KDM4E inh = blocks human JMJD2E demethylase activity; 1.6% of 230,000 active; Potency, µM (titrated, usually from 57.1 µM), without a hit: at the highest dose activity change, negative = inhibition, most hits filed as inhibitors; B2RXH2; JMJD2E catalytic domain, FDH-coupled NADH fluorescence (FDH is formaldehyde dehydrogenase);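 note: potency is the fitted concentration of half-maximal effect; 0% = wells with enzyme and -100% = buffer wells without enzyme; nearly all actives have a fitted effect of over 50% in size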
Target sequence (B2RXH2 1-337 limits assumed): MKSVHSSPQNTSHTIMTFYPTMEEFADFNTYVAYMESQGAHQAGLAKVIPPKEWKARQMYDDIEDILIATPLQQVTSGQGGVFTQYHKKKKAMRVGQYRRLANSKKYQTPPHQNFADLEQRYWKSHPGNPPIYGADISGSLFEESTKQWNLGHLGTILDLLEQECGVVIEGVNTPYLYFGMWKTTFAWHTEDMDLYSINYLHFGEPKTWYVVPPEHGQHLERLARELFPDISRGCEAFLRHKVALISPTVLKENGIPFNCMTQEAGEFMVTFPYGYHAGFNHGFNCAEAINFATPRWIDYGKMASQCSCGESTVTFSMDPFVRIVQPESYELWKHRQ
Tau fluor counter = counter-screen for tau fibril formation inhibitors; tau K18 P301L Alexa594 fluorescence, heparin fibrillization; Potency, µM (highest dose often 57.7 µM), for the others: top-dose activity change, negative = decrease; 0.93% of 280,000 active; AID 1463; note: potency is the fitted concentration of half-maximal effect; nearly all actives have a fitted effect of over 55% in size
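Human tau K18 P301L (15 uM unlabeled, 0.24 uM Alexa 594-labeled) in 100 mM sodium acetate pH 7 with 20 uM heparin, 6 hr at 37 C. ThT 30 uM added, 1 hr ambient; Alexa 594 FP and total fluorescence read at 555/632 nm.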
Tau fibril ThT = inhibitors of human tau fibril formation, thioflavin T binding; P10636; recombinant tau K18 P301L (four-repeat tau fragment), heparin-induced fibrillization, ThT fluorescence; Potency, µM (titrated, usually from 57.4 µM), without a hit: top-dose activity, negative = inhibition, most hits filed as inhibitors; 2.1% of 270,000 active; AID 1460; note: potency is the fitted concentration of half-maximal effect; nearly all actives have a fitted effect of over 55% in size
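Heparin-induced (20 uM) aggregation of recombinant human K18 P301L tau, 15 uM unlabeled with 0.24 uM labeled, pH 7 acetate buffer, 6 hr at 37 C with compound. Fibrils quantified by 30 uM ThT fluorescence after 1 hr ambient incubation.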
FBPA coupling cs = coupling enzyme interference in Giardia aldolase counter-screen | activity change, negative = inhibition, % at 58.2 µM, hits read low | coupling enzyme system counterscreen, AmpLite Red fluorescence | AID 2472 | 0.67% of 290,000 active; in the data active = activity change below about -30%
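Coupling enzymes only (glyceraldehyde-3-phosphate) + compound, at 57.5 uM final, 10 min RT; add substrate/coupling/AmpLite Red mix, 20 min RT; fluorescence ex 525/em 598 nm. Actives flag coupling-system interference.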
* hit, by the source's call; ? = inconclusive; / = no result shown; [ ] = dose if it differs, or a comment. Unless noted, calls come from the whole dose curve; as a rule, active = well fitted curve in the direction sought with a large enough effect; inconclusive = small, poorly fitted or top-dose-only effect, or another doubt; inactive = no such curve, though single readings can be large; an effect the other way counts as inactive or inconclusive. Unless noted, % is set by controls: 0 for no effect and ±100 for the full control effect.

SMILES	Tau fibril FP	KDM4E inh	Tau fluor counter	Tau fibril ThT	FBPA coupling cs
CN1CCN(C(=O)C2=C[C@H](c3csc4ccccc34)C[C@H](OCCCCO)O2)CC1	-5.6%	22.4µM*	6.6%	-17.3%	-2.3
CCCSc1oc(-c2ccco2)nc1S(=O)(=O)c1ccccc1	-16.5%	-26.2%	-26.3%	-6.1%	-35.9*
O=C(NCc1ccco1)Nc1ccc(Br)cc1	0.5%	7.0%	-4.9%	-3.2%	-0.7
Cc1cc(=O)n2[nH]c(N)c(N=Nc3ccccc3F)c2n1	10.3%	2.4%	-5.1%	11.2µM*	5.2
c1ccc2[nH]c3cc4ncnc4cc3nc2c1	-4.7%	?	-12.4%	?	-42.6*
C=CCOc1c(Cl)cc(CNc2ccc(N(C)C)cc2)cc1OC	0.0%	3.5%	0.8%	9.9%	-78.9*
CC(=O)OCCBr	/	/	/	/	-1.7
CC(=O)Nc1sc(NC(=O)c2ccc([N+](=O)[O-])cc2)nc1-c1cccs1	1.5%	-4.6%	?	7.94µM*	1.5
Cc1cc(NC(=O)CN(C)S(=O)(=O)c2ccc3c(c2)CCC(=O)N3)ccc1Br	-8.1%	/	-26.8%	-13.9%	/
CCC1(C)Cc2c(C#N)c(N)sc(=S)c2CO1 (configuration not stated)	?	?	-16.1%	25.1µM*	-28.9
CCOc1cc(C2C(C(=O)N3CCOCC3)=C(C)NC3=C2C(=O)CCC3)ccc1O (configuration not stated)	-7.5%	?	-1.6%	-12.8%	-3.7
Fc1ccc(/C=C\c2nccc3c2[nH]c2ccccc23)cc1	4.9%	?	?	?	-6.4
CCOC(=O)c1ccc(CN(Cc2ccccc2C)S(=O)(=O)c2ccc(F)c(C)c2)cc1	-3.4%	/	-12.8%	-4.2%	/
Oc1cccc(Nc2nc(-c3ccccc3)nc3ccccc23)c1	14.1µM*	/	7.08µM*[quencher]	-10.0%	0.4
C=C1CCN(C(CC(C)C)C(=O)NCCCc2ccccc2)S(=O)(=O)c2ccccc21 (configuration not stated)	/	/	/	/	-2.3
CCOc1ccc(C(=O)c2cn(CC(=O)Nc3cc(OC)cc(OC)c3)c3ccc(F)cc3c2=O)cc1	-4.2%	/	-20.0%	15.2%	/
CC1=NC(=O)C(N=Nc2ccccc2C(=O)O)N1c1ccccc1 (configuration not stated)	10.7%	-0.1%	-0.6%	5.01µM*	1.6
CCCSc1oc(-c2ccco2)nc1S(=O)(=O)c1ccc(C)cc1	/	/	/	/	0.1
CCOc1cc(CNc2ccc(N(C)C)cc2)cc(Br)c1OCC(=O)NC(C)(C)C	15.8µM*	?	?	7.94µM*	-36.9*
COc1ccc2[nH]c3c(=S)nc[nH]c3c2c1	-5.1%	7.9%	-12.3%	?	-5.5
CN(C)CCCO[C@H]1C([C@H](O)CO)O[C@@H]2OC(C)(C)O[C@@H]21 (some centres not stated)	-4.1%	-4.9%	-4.4%	-9.2%	/
CCN(CC)C(=O)c1ccc2c(c1)N(Cc1c(F)cccc1Cl)C(=O)c1ccccc1S2	-2.3%	/	-14.4%	?	/
CC1CCCN(c2csc3ccccc3c2=O)C1 (configuration not stated)	6.4%	/	-19.8%	?	/
S=c1[nH]c(-c2ccccc2)cn1/N=C/c1ccncc1	-9.0%	?	?	11.2µM*	-1.0
COc1ccc(C(=O)Nc2cc(S(=O)(=O)c3ccc(Cl)cc3)c(O)c(C)c2C)cc1	-10.0%	/	-29.7%	0.1%	/
SMILES	Tau fibril FP	KDM4E inh	Tau fluor counter	Tau fibril ThT	FBPA coupling cs
CCCCNC(=O)c1c(-c2ccccc2)c(-c2ccccc2)nn(C)c1=O	-1.0%	/	-5.4%	-2.4%	/
COc1ccc2nc(S(=O)Cc3ncc(C)c(OC)c3C)[nH]c2c1 (configuration not stated)	?	25.1µM*	-24.5%	31.6µM*	-6.4
COc1ccccc1NC(=O)CN1C(=O)CC(c2ccc(C)c(C)c2)=Nc2ccccc21	?	/	-23.7%	-7.2%	/
N/C(=C\C(=O)c1cc(Cl)ccc1O)C(Cl)(Cl)Cl	?	-1.6%	-24.7%	17.8µM*	0.5
CCN(CC)C(=O)c1ccc2c(c1[N+](=O)[O-])C(=O)c1ccccc1C2=O	2.6%	-5.0%	0.1%	-1.7%	-41.9*
COc1ccccc1CNC(=O)c1ccc(Cn2c(SCc3ccccc3)nc3cccnc32)cc1	0.3%	/	?	-17.5%	/
O=C1NN(c2ccccc2)C(=O)/C1=C\c1ccc(-c2cc([N+](=O)[O-])ccc2O)o1	?	?	7.94µM*[quencher]	3.55µM*	5.6
O=[N+]([O-])c1c(NCCCO)cc(SCc2ccco2)c2nonc12	?	-7.7%	?	7.94µM*	-6.9
CC(=O)Nc1sc(NC(=O)c2ccc(Cl)cc2)nc1-c1cccs1	-0.5%	2.2%	-25.5%	?	-0.4
Nc1ccc2c(c1)OCCOCCOCCOCCOCCO2	-13.4%	?	-15.0%	?	-49.5*
CC(=O)Oc1ccc(N(C(C)=O)S(=O)(=O)c2ccc(C)cc2C)c2ccccc12	/	/	/	/	-0.1
COc1cc(/C=C\C(=O)Nc2cc(=O)n(C)c(=O)n2C)cc(OC)c1OC	0.2%	-17.6%	-1.4%	-7.5%	-3.3
COc1ccccc1NC(=O)C1=C(C)Nc2nc3ccccc3n2C1c1ccccc1Cl (configuration not stated)	12.2%	/	-27.0%	-5.4%	/
CC(C)(C)c1nnc(N/N=C/c2cc(Br)ccc2O)n(N)c1=O	11.9%	22.4µM*	?	-17.9%	-1.4
C=CCOc1ccc(/C=C2\SC(=S)N(C(C(=O)O)c3ccccc3)C2=O)cc1 (configuration not stated)	-5.6%	12.2%	-4.1%	22.4µM*	-1.6
Cc1cc(O)c(C(C)C)cc1N=Cc1cc([N+](=O)[O-])ccc1O	7.08µM*	14.1%	?	3.55µM*	-28.0
Cc1ccc(S(=O)(=O)N(C(=O)c2ccncc2)c2ccc(OC(=O)c3ccncc3)c3ccccc23)c(C)c1	?	?	?	14.1µM*	-11.8
CCOC(=O)c1c(CSC(=N)N)n(-c2ccc(Br)cc2)c2cc(Br)c(OC(C)=O)cc12	?	?	?	15.8µM*	-1.6
CC1=Nc2cccc3cccc(c23)N1C	4.1%	3.6%	16.1%	15.8%	-31.7*
C[C@H]1c2cccc(O)c2C(O)=C2C(=O)[C@]3(O)C(O)=C(C(N)=O)C(=O)[C@@H](N(C)C)[C@@H]3[C@@H](O)[C@@H]21	-12.6%	20µM*	-14.9%	-11.7%	-5.5
